# Hits are enriched below; roughly 0.87% of the tested compounds scored in any of these assays.
# Coupling enz = counter-screen for Giardia aldolase inhibitors: coupling enzyme system; coupling enzyme system counterscreen, AmpLite Red fluorescence; activity change, negative = inhibition, % at 58.2 µM, hits read low; 290,000 tested, 0.67% active; in the data active means activity change below about -30%; further: on the % scale 0 is the no-effect control and ±100 the full control effect
#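 Coupling enzymes only (glyceraldehyde-3-phosphate) + compound, at 57.5 uM final, 10 min RT; add substrate/coupling/AmpLite Red mix, 20 min RT; fluorescence ex 525/em 598 nm. Actives flag coupling-system interference.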
# EPAC1 antag = antagonists of human EPAC1 | O95398 | AID 720709 | Potency, µM (titrated, usually from 115 µM), for the others: top-dose activity change, negative = inhibition, actives largely listed as inhibitors | 360,000 tested, 0.14% active | EPAC1 GEF assay, Rap1b-BODIPY-GDP exchange fluorescence;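 further: potency means the concentration at half of the fitted maximal effect; plate controls were vehicle for no effect and positive control for full effect; nearly all actives have a fitted effect of over 50% in size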
# EPAC2 antagonist = EPAC2 (human) antagonism. EPAC2 GEF exchange of Rap1B-BODIPY-GDP, fluorescence. AID 720708. Q8WZA2. 360,000 tested, 0.18% active. Potency, µM (titrated, usually from 114 µM), without a hit: top-dose activity, negative = inhibition, actives largely listed as inhibitors; further: potency means the concentration at half of the fitted maximal effect; on the % scale 0 is the no-effect control and ±100 the full control effect; nearly all actives have a fitted effect of over 45% in size
# EPAC1 ag = agonists of human EPAC1 | O95398 | EPAC1 agonist qHTS, biochemical assay; response scale: 100% = response to 6.5 mM cAMP | Potency, µM (doses to about 154 µM), for the others: at the highest dose activation, most hits filed as activators | 360,000 tested, 0.073% active | AID 720707; further: potency means the concentration at half of the fitted maximal effect; nearly all actives have a fitted effect of over 60% in size
#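 Fluorescent GDP-exchange assay: 100 nM EPAC1 with 250 nM Rap1B preloaded with BODIPY-GDP and 50 uM GDP; compounds tested as concentration series, 5 min at room temperature, then read every 5 min for 30 min (ex 480/em 540 nm); normalized to 6.5 mM cAMP.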
# EPAC2 ag = EPAC2 (human) agonism; EPAC2 activation, biochemical qHTS; response scale: 100% = 6.5 mM cAMP response; Potency, µM (series often up to 154 µM), inactives show at the top dose activation, usual class: activators; 360,000 tested, 0.079% active; AID 720711; further: potency means the concentration at half of the fitted maximal effect; nearly all actives have a fitted effect of over 50% in size
#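 Fluorescence exchange assay: 100 nM EPAC2 with 250 nM RAP1B-BODIPY-GDP and 50 uM GDP; compounds tested as a concentration-titration series (qHTS). Loss of Rap1-bound BODIPY-GDP fluorescence read at 480/540 nm; data normalized to 6.5 mM cAMP.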
# USP1-UAF1 inh = USP1/UAF1 (human) deubiquitinase inhibition; AID 743255; Potency, µM (top dose mostly 57.1 µM), inactives show top-dose activity change, negative = inhibition, most hits filed as inhibitors; recombinant USP1/UAF1, Ub-Rhodamine cleavage fluorescence; 390,000 tested, 0.23% active; further: potency means the concentration at half of the fitted maximal effect; on the % scale 0 is the no-effect control and ±100 the full control effect; nearly all actives have a fitted effect of over 60% in size
# Target sequence (O94782 whole entry, looked up): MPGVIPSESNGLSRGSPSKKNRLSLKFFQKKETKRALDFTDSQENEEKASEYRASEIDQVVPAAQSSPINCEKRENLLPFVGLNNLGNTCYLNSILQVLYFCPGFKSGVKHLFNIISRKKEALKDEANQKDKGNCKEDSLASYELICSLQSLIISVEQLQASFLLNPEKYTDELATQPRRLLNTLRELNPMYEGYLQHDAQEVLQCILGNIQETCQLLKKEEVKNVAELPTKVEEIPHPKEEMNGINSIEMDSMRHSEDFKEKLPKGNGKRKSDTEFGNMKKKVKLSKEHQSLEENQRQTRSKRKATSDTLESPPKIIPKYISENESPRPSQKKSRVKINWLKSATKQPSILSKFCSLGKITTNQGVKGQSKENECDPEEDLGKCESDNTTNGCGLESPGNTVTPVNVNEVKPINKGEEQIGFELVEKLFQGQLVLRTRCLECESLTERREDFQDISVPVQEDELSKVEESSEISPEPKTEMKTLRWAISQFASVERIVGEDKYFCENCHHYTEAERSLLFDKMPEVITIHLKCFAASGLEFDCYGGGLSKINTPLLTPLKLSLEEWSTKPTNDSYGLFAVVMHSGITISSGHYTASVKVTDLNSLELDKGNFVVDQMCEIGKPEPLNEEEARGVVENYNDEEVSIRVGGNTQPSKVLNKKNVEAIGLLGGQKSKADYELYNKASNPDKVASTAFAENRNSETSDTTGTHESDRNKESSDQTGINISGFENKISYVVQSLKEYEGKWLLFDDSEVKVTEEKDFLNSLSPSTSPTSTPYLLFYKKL
#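 Step one: compound is pinned into 1nM USP1/UAF1 in HEPES pH 7.8 buffer with TCEP. Step two: 15 min room-temperature incubation. Step three: Ub-Rho (150nM final) starts cleavage, tracked by fluorescence over six one-minute reads.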
# * = called active by the depositor; i = inactive; ? = inconclusive; . = no result given; [ ] = another dose, or the depositor's remark. Unless noted, the call rests on the fitted dose curve; in most records, active means well fitted curve in the direction sought with a large enough effect; inconclusive means small, poorly fitted or top-dose-only effect, or another doubt; inactive means no such curve, though single readings can be large; an effect the other way counts as inactive or inconclusive.
SMILES,Coupling enz,EPAC1 antag,EPAC2 antagonist,EPAC1 ag,EPAC2 ag,USP1-UAF1 inh
O=C(CCC1CCCC1)Nc1ccc([N+](=O)[O-])cn1,0,103%,10%,112µM*,-2%,-13%
Cc1cccc(NC2=C/C(=N/S(=O)(=O)c3cccs3)c3ccccc3C2=O)c1,3,0%,-11%,11%,6%,?
c1ccc2sc(N3CCN(Cc4ccc5c(c4)OCO5)CC3)nc2c1,1,.,.,.,.,.
O=C(CS(=O)(=O)c1ccc(Cl)cc1)Nc1nccs1,.,10%,-3%,17%,9%,-2%
OCCC1CN(Cc2ccccn2)CCN1C1CCCC1 (stereo not given),1,-5%,8%,-4%,0%,-19%
CCN(CC)c1ccc(NC2=C(Cl)C(=O)c3ccccc3C2=O)cc1,-38*,-1%,-2%,12%,13%,?
Cn1cc(C(=O)O)c(=O)c2cc(S(=O)(=O)N3CCCCC3)ccc21,.,.,.,.,.,-4%
O=c1[nH]c2ccccc2nc1/C=C(\O)c1cccs1,0,16%,26%,100µM*,?,16µM*
COc1ccc(C2C3C=CCC(c4ccccc4)C3C(=O)N2Cc2ccccc2)cc1Cl (stereo not given),2,.,.,.,.,.
O=C(c1ccccc1)N1CCN(c2ncccn2)CC1,4,3%,5%,7%,-1%,-11%
COc1cc(OC)c(OC)cc1/C=C1\Oc2cc(OCC(=O)N3Cc4ccccc4C[C@H]3C(=O)O)ccc2C1=O,2,-27%,-3%,6%,17%,14µM*
CCOC(=O)Nc1ccc(NCc2ccc(F)cc2)nc1N,.,?,?,14%,10%,22µM*
Cc1ccc(S(=O)(=O)N2CCN(C(=O)c3cccc(-n4cccc4)c3)CC2)cc1,.,-25%,14%,-5%,10%,-15%
CCCN(CCC)C(=O)Cn1c(=O)c2sccc2n2c(=S)sc(-c3ccccc3)c12,1,-10%,50µM*,8%,-33%,-21%
Cc1ccccc1CN1C(=O)c2ccccc2Sc2ccc(C(=O)N3CCOCC3)cc21,.,.,.,.,.,-20%
Cc1cc(/C=C2\SC(=S)N(Cc3ccco3)C2=O)c(C)n1-c1cccnc1,-1,-7%,51%,-12%,100µM*,55%
Cc1ccc(F)c(S(=O)(=O)NC(=O)C2(C)CCN2C(=O)Cc2ccsc2)c1 (stereo not given),.,-11%,3%,-4%,0%,.
O=C(O)CCCNc1cc(N2CCC3(CC2)OCCO3)c2noc3c2c1C(=O)c1ccccc1-3,-39*,.,.,.,.,.
COc1cccc(-n2c(N)c(C#N)c3ccc([N+](=O)[O-])cc3c2=O)c1,0,.,.,.,.,.
CN(CC(=O)N1CCN(c2ccccn2)CC1)S(=O)(=O)c1ccc2ccccc2c1,5,-9%,8%,-3%,5%,-28%
CCOc1cc(N2CCOCC2)c(OCC)cc1NC(=O)CSc1ncn[nH]1,-36*,7%,-1%,10%,3%,-3%
CCC1Oc2ccc(C)cc2N(CC(=O)N2CCN(c3ccc(F)cc3)CC2)C1=O (stereo not given),1,-13%,7%,-1%,22%,-1%
CC(NC(=O)c1ccc(-c2ccccc2)cc1)C(c1ccccc1)N1CCOCC1 (stereo not given),.,-10%,-10%,10%,6%,-10%
COc1ccc(C2C(C(=O)c3cccs3)=C(O)C(=O)N2c2nnc(C)s2)cc1OC (stereo not given),9,12%,53%,8%,21%,4µM*
Nc1ncnc2c1nc(Br)n2C1OC(CO)C(O)C1O (stereo not given),0,.,.,.,.,.
SMILES,Coupling enz,EPAC1 antag,EPAC2 antagonist,EPAC1 ag,EPAC2 ag,USP1-UAF1 inh
Cc1ccc(C)c(N(CC(=O)NCCC2=CCCCC2)S(C)(=O)=O)c1,0,-4%,-6%,7%,4%,2%
CN(C)c1ccc2nc3c(=O)[nH]c(=O)nc-3n(CC(O)C(O)C(O)CO)c2c1 (stereo not given),-11,?,3%,20%,9%,28µM*
Cc1cc(=O)oc(C)c1C(=O)OCC(=O)c1ccc(Cl)c(Cl)c1,1,-3%,0%,7%,-6%,-6%
COc1ccc(OC)c(-c2c3cc(O)c(=O)cc-3oc3cc(O)c(O)cc23)c1,-53*,211%,i,?,37%,?
COc1cccc(C2=CC(c3ccccc3)n3ncnc3N2)c1 (stereo not given),2,.,.,.,.,.
N#Cc1cc([N+](=O)[O-])ccc1Oc1cccc(/C=N/NC(=O)c2cccc(Cl)c2)c1,-36*,-14%,-2%,7%,-2%,-5%
O=C(O)c1cccc(C(=O)c2cccc3ccccc23)c1,.,-1%,4%,9%,3%,-6%
Cc1ccc(-c2ccccc2NC(=O)CCl)o1,-50*,0%,-2%,10%,10%,-20%
O=C(O)COc1ccc(C(=O)c2cccs2)c(Cl)c1Cl,22,.,.,.,.,.
COc1ccc([N+](=O)[O-])cc1NC(=S)Nc1ccccc1,-2,-2%,6%,0%,7.9µM*,-26%
CCOc1ccc(OCCOC(=O)CN(C)S(=O)(=O)c2ccc(NC(C)=O)cc2)cc1,.,7%,10%,-14%,-7%,-21%
O=C(c1ccc2c(c1)N(Cc1ccccc1F)C(=O)c1ccccc1S2)N1CCOCC1,-42*,-3%,-24%,-1%,7%,-24%
Oc1ccc(Br)cc1/C=N/n1c(-c2ccccc2)n[nH]c1=S,2,-13%,-6%,15%,11%,-12%
Cn1c2ccccc2c(=O)n2c(=O)c3ccccc3cc12,-35*,.,.,.,.,.
COc1cc(C(C#N)N2CCOCC2)ccc1O (stereo not given),-35*,4%,14%,2%,9%,-22%
CCN(CC(=O)NCc1ccc(F)cc1)C(=O)/C=C/c1cccs1,1,-9%,-7%,0%,8%,8%
Oc1cccc(/C=N/NC(=S)NCCN2CCOCC2)c1O,-34*,-19%,2%,-14%,3%,-14%
CN(C(=O)c1ccc(NC(=O)C2CC=CCC2C(=O)O)cc1)c1ccccc1 (stereo not given),14,11%,3%,-4%,-7%,0%
Cc1ccc(S(=O)(=O)N2CCOCC2)cc1NC(=O)CN1CCC(Cc2ccccc2)CC1,-5,-26%,?,1%,11%,-22%

# Screening results deposited in PubChem BioAssay by National Center for Advancing Translational Sciences (NCATS).
